AHR act: activates the human aryl hydrocarbon receptor; activation, % at 5 µM; AID 2796; 320,000 tested, 2.5% active; AHR-responsive luciferase reporter cells, luminescence; in the data active = activation above about 47%;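 note: 0% = vehicle wells and 100% = reference agonist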
ADAM17 inh: inhibits human ADAM17; inhibition, % at 6.95 µM; AID 720648; 370,000 tested, 0.83% active; P78536; recombinant ADAM17, EDANS/DABCYL FRET peptide cleavage;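 active = inhibition above the mean of compounds lying between control limits plus 3 SD, set per campaign, cut at about 8.5% in these data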;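 note: 0% = DMSO-only wells as the low control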
KLK7 zymogen act: proKLK7 (human) activation, primary screen. 370,000 tested, 0.9% active. activation, % at 7 µM. purified proKLK7, EDANS-DABCYL substrate fluorescence; 100% is mature enzyme control, 0% vehicle;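 active = activation above the mean of all tested compounds plus 3 SD, computed per campaign excluding outliers beyond control limits, cut at about 13% in these data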
ADAM10 inh: inhibits human ADAM10; O14672; recombinant ADAM10, EDANS/DABCYL FRET peptide cleavage, 3 h; inhibition, % at 7 µM; 370,000 tested, 0.62% active; AID 720582;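 active = inhibition above a per-campaign cutoff equal to the mean of compounds falling between control-based bounds plus 3 SD, cut at about 20% in these data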;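 note: 0% = DMSO wells while the 100% control is not disclosed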
Target sequence (O14672 214-748 limits assumed): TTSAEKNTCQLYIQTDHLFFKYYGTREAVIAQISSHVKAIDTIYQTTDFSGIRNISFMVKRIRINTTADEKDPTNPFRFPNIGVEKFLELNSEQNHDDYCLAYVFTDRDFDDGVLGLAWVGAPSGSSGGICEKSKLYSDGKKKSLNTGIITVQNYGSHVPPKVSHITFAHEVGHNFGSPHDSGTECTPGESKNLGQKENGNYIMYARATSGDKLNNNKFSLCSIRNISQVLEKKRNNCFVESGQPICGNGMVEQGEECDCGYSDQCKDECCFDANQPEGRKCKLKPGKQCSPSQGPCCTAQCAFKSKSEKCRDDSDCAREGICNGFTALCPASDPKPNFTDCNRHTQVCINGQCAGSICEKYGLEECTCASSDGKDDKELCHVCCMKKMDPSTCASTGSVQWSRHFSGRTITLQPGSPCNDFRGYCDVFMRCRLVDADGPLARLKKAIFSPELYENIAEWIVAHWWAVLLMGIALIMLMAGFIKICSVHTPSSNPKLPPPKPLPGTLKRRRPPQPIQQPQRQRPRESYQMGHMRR
NR3A LBD binder: modulators (binders) of human NR3A ligand-binding domain; 340,000 tested, 2.5% active; Tm shift relative to glycine control, % at 25 µM; AID 1259313; NR3A LBD differential scanning fluorimetry, Tm shift; 0% = protein alone, 100% = glycine-bound protein;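 active = melting temperature shift of at least 10% of the positive control shift, at one fixed dose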
rCAG RNA binder: binds r(CAG) RNA repeats | inhibition, % at 3 µM | r(CAG) RNA repeat, TO-PRO-1 dye displacement fluorescence | 370,000 tested, 1.3% active;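 active = inhibition above the plate cutoff, the mean of all test compounds on that plate plus 3 SD, cut at about 35% in these data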;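 note: 0% = DMSO alone and 100% = 100 µM mitoxantrone as full dye displacement; higher means more dye released from RNA so lower well fluorescence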
* = called active by the depositor; . = no result given. Hits are enriched below; roughly 7% of the tested compounds scored in any of these assays.

SMILES	AHR act	ADAM17 inh	KLK7 zymogen act	ADAM10 inh	NR3A LBD binder	rCAG RNA binder
CN(C)c1cccc(-c2ccnc(N3CCC(C(N)=O)CC3)n2)c1	.	-4.1	.	-12.1	.	.
C=CCN1C(=O)c2ccc(C(=O)OCC(=O)Nc3ccc(S(N)(=O)=O)cc3)cc2C1=O	2.9	-0.4	0.5	-0.9	16.8*	7.9
COc1ccc(N/C=C(\C#N)c2nc3ccccc3n2C)c(OC)c1	109.3*	1.8	-3.7	-2.3	-1.9	8.7
COc1ccc(-c2cc(C(=O)N(C)CC(=O)Nc3ccccc3Br)c3ccccc3n2)cc1OC	21.9	-28.9	5.3	-109.4	-1.9	3.9
COc1ccc(-c2cc(=O)[nH][nH]2)cc1OC	1.3	-40.8	-29.0	-108.2	12.7*	6.0
CCOC(=O)c1c(NC(C)=O)sc2c(O)c(Br)cc(Br)c12	3.5	4.2	0.8	13.9	-17.9	44.1*
O=C(CCN1C(=O)/C(=C/c2cccs2)SC1=S)Nc1cccc(O)c1	5.0	4.9	0.1	16.9	10.5*	12.9
CCCc1cc(-c2[nH]ncc2-c2ccc(C(=O)OCC)o2)c(O)cc1O	3.7	-12.2	0.2	-24.3	-1.0	12.7
Cc1ccc2oc(-c3ccc(NC(=O)c4ccncc4)cc3O)nc2c1	-1.8	-4.4	0.3	-5.8	33.0*	-1.9
CC(=O)Nc1ccc(NC(=O)CSc2ccc(-c3ccc(-n4ccnc4)cc3)nn2)cc1	12.4	-1.9	-0.2	-1.4	16.8*	-1.2
O=C1CC(c2ccccc2)CC(O)=C1C=Nc1ccc(Cl)cc1 (stereo not drawn)	55.5*	0.3	-0.5	1.2	-1.3	2.3
COc1ccc(-n2c(SCC(=O)Nc3ccc4cn[nH]c4c3)nnc2-c2ccccc2)cc1	.	-1.4	0.2	-0.1	.	11.5
O=C(CSc1nnc2c(n1)[nH]c1ccc(F)cc12)NCc1ccc(F)cc1	1.1	-1.3	-0.3	-4.9	10.1*	1.8
C#Cc1ccccc1OCCCN1CCC(C(O)(c2ccccc2)c2ccccc2)CC1	.	-0.3	0.4	-1.1	.	0.2
COc1ccc(N2CCN(CCNS(=O)(=O)c3c(C(C)C)cc(C(C)C)cc3C(C)C)CC2)cc1	.	6.2	0.0	11.0	.	1.4
O=c1c2ccccc2oc2c1ccc1ccccc12	.	.	.	.	18.1*	.
O=C(Nc1ccc(NC(=O)c2ccc(Cl)cc2Cl)cc1)c1cccs1	-6.9	-4.3	1.9	-10.3	-4.2	-9.4
C[C@H](CO)N1C[C@H](C)[C@H](CN(C)S(=O)(=O)c2cn(C)cn2)Oc2ccc(NC(=O)Nc3ccc(C(F)(F)F)cc3)cc2CC1=O	-1.2	8.3	-0.2	14.9	3.1	4.2
S=C(NCCSCc1ccc(Cl)c(Cl)c1)Nc1ccccc1	-2.9	5.6	-0.2	9.8	22.2*	-1.9
OCCC1CN(Cc2ccon2)CCN1CCc1ccccc1 (stereo not drawn)	5.4	-3.2	-0.4	0.9	-1.1	-3.4
C/C(=N\NC(=O)CC1N=C(Cc2ccccc2)NNC1=O)c1ccncc1 (stereo not drawn)	56.7*	-3.9	0.7	-4.5	2.6	-1.8
CCCCON1C(=O)c2cccc3cccc(c23)C1=O	55.7*	-89.3	2.5	-258.1	-1.6	0.3
S=C(NCCSCc1ccc(Cl)cc1Cl)Nc1ccccc1	-1.6	5.7	0.1	12.4	17.0*	-1.4
CC(=O)Nc1ccc(NC(=O)COC(=O)c2cc([N+](=O)[O-])ccc2N2CCOCC2)cc1	2.3	-2.5	0.2	-3.7	23.2*	-2.3
Cc1ccc([N+](=O)[O-])cc1N=Nc1c(-c2ccc([N+](=O)[O-])cc2)[nH]n(C(N)=S)c1=O	.	.	.	.	30.0*	.
SMILES	AHR act	ADAM17 inh	KLK7 zymogen act	ADAM10 inh	NR3A LBD binder	rCAG RNA binder
CCOc1ccc(-n2nnc3c(=O)n(CC(=O)N4CCCc5ccccc54)cnc32)cc1	2.5	1.7	-0.1	-4.7	14.8*	0.3
CC1=NN(C(N)=S)C(=O)C1N=Nc1cccc2ccccc12 (stereo not drawn)	92.7*	.	.	.	.	.
c1ccc(-c2nc3nonc3c3nc4ccccc4n23)cc1	37.0	-5.1	-8.6	-14.2	-3.9	4.9
CS(=O)(=O)Nc1nnc(Cc2ccccc2)s1	2.8	-1.3	-0.4	8.2	11.0*	7.2
CCOc1ccc(OCC)c(NC(=O)CN(c2ccc(OC)cc2)S(=O)(=O)c2c(C)noc2C)c1	58.5*	1.6	0.7	11.4	0.0	2.1
COc1cc(C(=O)N/N=C/c2ccc(OC(=O)c3ccccc3Cl)cc2)ccc1O	4.1	-0.1	0.4	2.9	26.3*	10.8
O=C(Nc1nccs1)c1ccc(NC(=O)c2ccco2)cc1	-1.6	0.2	0.0	-10.1	10.2*	2.3
Cc1nc(C)n(C(Oc2ccc(Cl)cc2Cl)C(=O)C(C)(C)C)n1 (stereo not drawn)	0.7	5.6	0.7	1.2	-0.2	-3.6
O=C(N/N=C/C1CC2CCC1C2)C1CC1 (stereo not drawn)	45.8	-3.0	0.3	-5.4	1.7	-0.7
CCCCNC(=O)NCCCN1CCN(c2ccc(F)cc2)CC1	.	3.5	-0.1	1.4	.	1.7
Cc1occc1C(=O)Nc1nnc(-c2cccs2)s1	76.3*	-3.3	-1.0	-17.4	-16.7	5.4
Oc1cccc2ccc(/C=C/c3ccccc3Br)nc12	27.6	-2.1	10.4	8.5	14.5*	15.5
C=C(C)COc1ccc(-c2[nH]ncc2-c2ccc(OC)cc2)c(O)c1	12.7	6.0	-0.5	16.0	4.7	2.7
O=C(Nc1ccc(F)cc1)OC1CC2CC1[C@H]1CCCCN1[C@H]2Cc1ccccc1 (stereo partly drawn)	.	-2.6	0.3	-4.7	.	8.9
CS(=O)(=O)c1ccc(-c2csc(C(O)(c3ccccc3)C(F)(F)F)n2)cc1 (stereo not drawn)	.	5.2	-0.6	10.3	.	2.4
Nc1ccc(C(=O)N/N=C\c2ccc(OC(=O)c3ccccc3Cl)cc2)cc1	1.7	1.6	-0.4	1.2	3.5	7.2
O=c1cc(-c2ccccc2)c2c(O)cc(O)cc2o1	9.7	-4.6	-1.0	-9.5	-6.8	1.7
CCCC1CCC2(CCCN2CCOC(=S)NCc2cccc(C)c2)CC1 (stereo not drawn)	.	-3.6	.	-0.6	.	.
COc1ccccc1NS(=O)(=O)c1cccc(C(=O)N/N=C(\C)c2ccc(-n3ccnc3)cc2)c1	66.8*	0.5	0.1	1.6	-0.6	3.5
CC1=C(C(=O)Nc2ccccc2C(=O)NCCCOC(C)C)SCCO1	3.1	-0.8	0.1	2.1	-2.5	-5.7
CC(C)c1onc(C(=O)Nc2cccc(Cl)c2)c1[N+](=O)[O-]	2.9	1.7	-0.2	-0.7	19.9*	2.1
O=[N+]([O-])c1ccc2c(c1)N([O-])C1(CCCCC1)[N+]2=O	.	-5.4	-0.2	-4.3	-1.5	35.0*
COc1ccccc1NC(=O)c1ccccc1Nc1ccccc1	1.1	2.1	0.9	-0.1	-12.8	-1.7
COc1cc2nc(NC(=O)c3ccccc3)sc(=O)c2cc1OC	.	1.3	-0.6	-2.0	42.3*	2.5
Cc1ccc(NC(=O)CSc2nc3[nH]c(=O)cc(O)c3s2)c(Br)c1	2.4	-1.0	-0.1	7.0	1.2	26.9

High-throughput results (PubChem BioAssay)
